# Screens as filed in PubChem BioAssay.
# Most compounds without a hit are left out; they make up all but 5.9% or so of the library.
# RORg inh = qHTS for inhibitors of ROR gamma transcriptional activity. Potency, µM (titrated, usually from 53.6 µM), hits mostly inhibitors. 310,000 compounds, 5.4% hits. Drosophila S2 Gal4-RORgamma UAS-luciferase reporter, 20 h; also: nearly all actives have a fitted effect of over 60% in size
#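 Luciferase reporter read in Schneider cells carrying Gal4-RORγ (mouse) and UAS-Photinus luciferase; cells given compound 1 h before 700 uM copper sulfate induction, then incubated 20 h at ambient temperature.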
# FBPA coupling cs = qHTS Assay for Inhibitors of Fructose-1,6-bisphosphate Aldolase from Giardia Lamblia: Coupling assay counterscreen; 290,000 compounds, 0.67% hits; activity change, negative = inhibition, % at 58.2 µM, hits read low; AID 2472, 2010; coupling enzyme system counterscreen, AmpLite Red fluorescence; in the data active = activity change below about -30%
#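 Fluorescence at 525 nm excitation and 598 nm emission measured inhibition of the coupled detection system without aldolase. Compounds (at 57.5 uM final) were preincubated 10 min at room temperature with coupling enzyme reagent before a 20 min substrate/AmpLite Red step.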
# TrxR1 substrate = qHTS Assay for Substrates of Mammalian Selenoprotein Thioredoxin Reductase 1 (TrxR1): qHTS; Potency, µM (highest dose often 114 µM); AID 588456, 2011; 390,000 compounds, 0.01% hits; purified TrxR1 substrate turnover, NADPH consumption readout; Thioredoxin reductase 1, cytoplasmic (Rattus norvegicus), O89049; also: nearly all actives have a fitted effect of over 50% in size
#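 Rat TrxR1, dispensed at 90 nM, was prereduced with 400 uM NADPH (final) for 5 min at ~22 deg C, then incubated with compound 15 min before 400 uM selenite. A first-read NADPH fluorescence drop versus no-compound background flagged substrates.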
# TrxR1 inh = qHTS Assay for Inhibitors of Mammalian Selenoprotein Thioredoxin Reductase 1 (TrxR1): qHTS; Thioredoxin reductase 1, cytoplasmic (Rattus norvegicus), O89049; recombinant rTrxR1, NADPH fluorescence consumption, selenite substrate; Potency, µM (top dose mostly 114 µM), most hits filed as inhibitors; 390,000 compounds, 1% hits; AID 588453, 2011; also: nearly all actives have a fitted effect of over 65% in size
#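 Rat TrxR1 (90 nM in the dispensed reagent) was pre-reduced with 400 uM NADPH for 5 min at room temperature, then incubated with compound for 15 min. After 400 uM selenite was added, NADPH fluorescence (Ex 340/Em 450 nm) was followed for 8 min.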
# GALK inhibitor = qHTS Assay for Inhibitors of Human Galactokinase (GALK); P51570; Purified GALK, Kinase-Glo residual ATP luminescence; Potency, µM (top dose mostly 57.5 µM), most hits filed as inhibitors; 270,000 compounds, 0.007% hits
# Target sequence (P51570 whole entry, looked up): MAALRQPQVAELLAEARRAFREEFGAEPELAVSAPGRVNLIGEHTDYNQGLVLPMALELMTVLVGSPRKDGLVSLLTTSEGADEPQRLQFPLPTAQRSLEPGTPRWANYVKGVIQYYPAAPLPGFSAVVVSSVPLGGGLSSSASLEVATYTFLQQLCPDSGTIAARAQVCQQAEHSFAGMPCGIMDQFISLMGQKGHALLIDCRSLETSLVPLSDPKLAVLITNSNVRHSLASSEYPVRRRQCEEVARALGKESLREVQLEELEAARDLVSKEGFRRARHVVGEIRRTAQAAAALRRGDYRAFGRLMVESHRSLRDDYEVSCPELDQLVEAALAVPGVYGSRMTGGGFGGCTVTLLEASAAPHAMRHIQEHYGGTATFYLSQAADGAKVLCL
#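 Galactose (100 uM) and ATP (35 uM) were turned over by 5 nM GALK for 1 h at RT. Kinase-Glo Plus then converted the remaining ATP into a luminescent signal.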
# Gal4-VP16 FLuc = VP16 counterscreen qHTS for inhibitors of ROR gamma transcriptional activity. Potency, µM (top dose mostly 53.6 µM), actives largely listed as inhibitors. Drosophila S2 Gal4-VP16 UAS-luciferase, luminescence, 20 h. 310,000 compounds, 3.5% hits;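 also: Gal4-VP16 expression switched on by copper sulfate through the metallothionein promoter; nearly all actives have a fitted effect of over 50% in size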
# Hits are given with their value; . = inactive; ? = inconclusive; / = no result shown; [ ] = another dose, or the depositor's remark. Unless noted, calls follow the shape of the dose curve; as a rule, active = well fitted curve in the direction sought with a large enough effect; inconclusive = small, poorly fitted or top-dose-only effect, or another doubt; inactive = no such curve, though single readings can be large; an effect the other way counts as inactive or inconclusive.
SMILES,RORg inh,FBPA coupling cs,TrxR1 substrate,TrxR1 inh,GALK inhibitor,Gal4-VP16 FLuc
C=C(C)COc1ccc(-c2[nH]ncc2-c2ccccc2)c(O)c1,?,.,.,.,.,?
CC(=O)Nc1nc(CC(C)C)cc(-c2ccco2)c1C#N,.,.,.,.,.,.
Cc1ccn2c(=O)nc(SCC(=O)N3CCC(C)CC3)nc2c1,/,/,.,.,/,/
Cc1cc(C(=O)NNC(=O)c2c(-c3c(Cl)cccc3Cl)noc2C)no1,.,/,.,.,.,.
Cc1ccc(C)c(SCC(=O)NNC(=O)c2csc(N3CCOCC3)n2)c1,8.9µM,/,.,.,.,?
O=C(Nc1csc([N+](=O)[O-])c1)Nc1ccccc1Cl,.,.,.,.,.,.
COc1ccc(Nc2nnc(SCC(=O)NC3CCS(=O)(=O)C3)s2)cc1 (configuration not stated),/,/,.,.,/,/
CCOC(=O)c1sc(=NC(=O)CCS(=O)(=O)c2ccccc2)n(C)c1C,.,.,.,.,.,.
Cc1cc(C)n(-c2ccc(C(=O)Nc3ccc(S(=O)(=O)N(C)C)cc3)cc2)n1,?,.,.,.,.,.
CC(C)(C)NC(=O)C(c1ccncc1)N(Cc1ccco1)C(=O)c1ccc(-c2ccccc2)[nH]1 (configuration not stated),7.1µM,.,.,?,.,18µM
Cc1ccc(OCc2n[nH]c(=S)n2-c2ccccc2)cc1C,2µM,.,.,.,.,?
O=C1C=CC(O)(c2cc(=O)c3c(O)cc(O)cc3o2)C=C1,3.2µM,.,.,?,/,2.8µM
c1csc(CCNc2ncnc3sc4c(c23)CCC4)c1,.,.,.,.,.,11µM
Oc1c(Br)cc(Br)cc1/C=N/c1nc2c(s1)CCCC2,/,/,.,.,/,/
CCCCCCCCNS(=O)(=O)CCNC1CC1,/,/,.,45µM,/,/
O=C(O)CCN1C(=O)/C(=C2\C(=O)N(Cc3ccccc3Cl)c3ccccc32)SC1=S,.,.,/,/,.,.
Cc1ccc(CCC(=O)Nc2ncc(Cc3cccc(Cl)c3Cl)s2)o1,35µM,.,.,.,.,?
Cc1c(-c2n[nH]c(=S)n2-c2ccc(Br)cc2)nnn1-c1ccc(Cl)cc1,.,.,.,.,.,.[10 µM]
CCOc1ccc(-c2nnc(NC(=O)c3ccc(OCC(C)C)c(OC)c3)o2)cc1,0.0282µM,.,.,.,.,0.0251µM
CCOC(=O)C1=NN(N=O)C2(CC(=O)N(c3cc(C)cc(C)c3)C2=O)C1 (configuration not stated),.,.,.,16µM,.,?
CC(=O)Oc1cccc(N2C(=O)c3ccc(C(=O)O)cc3C2=O)c1,.,.,.,.,.,.
CC(C)CC(=O)/C(=C\c1ccc(Cl)cc1Cl)n1cncn1,4.47µM,.,.,8.91µM,.,5.01µM
Cc1ccc(NC(=S)N2CCN(c3ncccn3)CC2)c(C)c1,35.5µM,.,.,.,.,?
CCS(=O)(=O)N1Cc2ccccc2CC1C(=O)Nc1nc2c(C)cccc2s1 (configuration not stated),3.55µM,.,.,.,.,5.62µM
N#Cc1cc2c([nH]c1=S)CCCC2,.,.,.,.,/,.
SMILES,RORg inh,FBPA coupling cs,TrxR1 substrate,TrxR1 inh,GALK inhibitor,Gal4-VP16 FLuc
NC(=NC1CCCCC1)c1ccc([N+](=O)[O-])cc1,.,.,.,.,.,.
C/C(CC(=O)Nc1ccc2c(c1)OCO2)=N\NC(=O)C(c1ccccc1)c1ccccc1,16µM,.,.,?,.,?
O=C(Cc1cccc2ccccc12)N/N=C/C=C/c1cccc([N+](=O)[O-])c1,13µM,.,.,.,.,?
Cc1ccc(N/C=C/C(=O)c2cccs2)cc1C,12.6µM,.,.,.,.,?
O=C(Nc1ccc(N2CCOCC2)c(Cl)c1)c1cc2ccccc2o1,.,-33,.,.[2.29 µM],.,.
CCN1CCN(C(=O)c2cn(CC)c3ccc(S(=O)(=O)N(C)C)cc3c2=O)CC1,?,.,.,.,.,?
